This is one part of a sample in which hits are shown more often than they occur.
Tb PYK inh – qHTS of Trypanosoma Brucei Inhibitors; pyruvate kinase (Trypanosoma brucei), Q57TT1; TbPYK enzyme, Kinase-Glo Plus ATP luminescence, 45 min; Potency, µM (highest dose often 76.8 µM), for the others: at the top dose activity, negative = inhibition, most hits filed as inhibitors; actives 0.12% (n = 410,000); further: potency means the concentration at half of the fitted maximal effect; on the % scale 0 is the no-effect control and ±100 the full control effect; nearly all actives have a fitted effect of over 50% in size
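Luminescent Kinase-Glo Plus end-point after 45 min room-temperature reaction of T. brucei pyruvate kinase started with 130 uM ADP (final). Buffer TEA 50 mM pH 7.2 with KCl, MgCl2, BSA, Tween-20; titration-based qHTS with fitted concentration-effect curves.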
Shiga toxin inh – A qHTS for Small Molecule Inhibitors of Shiga Toxin; Vero cells, Shiga toxin protein synthesis inhibition reporter; inhibition, % at 38.7 µM; actives 9.2% (n = 290,000); AID 2315, 2010; in the data active means inhibition mostly above about 28%, no sharp cut-off; inactive means mostly below about 43%; further: 0% is about no effect
FBPA Giardia inh – qHTS Assay for Inhibitors of Fructose-1,6-bisphosphate Aldolase from Giardia Lamblia | AID 2451, 2010 | actives 0.71% (n = 290,000) | A8B2U2 | purified Giardia FBPA | Potency, µM (doses to about 59.6 µM), inactives show top-dose activity, negative = inhibition, actives largely listed as inhibitors; further: potency means the concentration at half of the fitted maximal effect; on the % scale 0 is the no-effect control and ±100 the full control effect; nearly all actives have a fitted effect of over 55% in size
Target sequence (A8B2U2 whole entry, looked up): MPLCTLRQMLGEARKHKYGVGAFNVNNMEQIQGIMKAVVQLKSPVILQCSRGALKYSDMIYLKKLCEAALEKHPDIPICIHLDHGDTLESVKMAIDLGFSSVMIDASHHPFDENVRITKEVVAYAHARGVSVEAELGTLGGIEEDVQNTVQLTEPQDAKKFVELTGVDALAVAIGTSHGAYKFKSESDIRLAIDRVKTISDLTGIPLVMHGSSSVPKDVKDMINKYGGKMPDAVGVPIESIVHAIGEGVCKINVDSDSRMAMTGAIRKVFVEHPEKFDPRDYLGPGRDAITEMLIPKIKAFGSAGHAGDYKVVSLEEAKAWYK
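Giardia FBPA (40 nM reagent) was preincubated 10 min at RT with compound (up to 57.5 uM final), then substrate plus GAPDH/TPI/NAD/arsenate coupling system with diaphorase/resazurin was added; resorufin fluorescence (525/598 nm) was read after 20 min.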
Sm TGR block – qHTS Assay for the Inhibitors of Schistosoma Mansoni Peroxiredoxins; Schistosoma mansoni thioredoxin glutathione reductase (TGR), Q962Y6; purified TGR, DTNB reduction, TNB absorbance 405 nm; AID 485364, 2010; Potency, µM (top dose mostly 114 µM), for inactives: at the highest dose activity change, negative = inhibition, usual class: inhibitors; actives 3% (n = 360,000); further: potency means the concentration at half of the fitted maximal effect; on the % scale 0 is the no-effect control and ±100 the full control effect; nearly all actives have a fitted effect of over 60% in size
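TGR 20 nM + NADPH 100 uM (dispensed conc.), cpd preinc 15 min RT; start with NADPH (500 uM addition) then DTNB (15 mM addition). Kinetic TNB absorbance, 405 nm filter. Four-parameter Hill fit across titration.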
Cycloheximide cs – Cycloheximide Counterscreen for Small Molecule Inhibitors of Shiga Toxin. cell reporter, cycloheximide protein synthesis inhibition counterscreen. AID 2314, 2010. max response, %. actives 12% (n = 300,000); in the data active means max response mostly above about 13%, no sharp cut-off; inactive means mostly below about 14%; further: read at 38.3 µM for the half of the compounds with a filed dose; 0% is about no effect
LmPK inhibitor – qHTS Assay for Inhibitors of Leishmania Mexicana Pyruvate Kinase (LmPK); AID 1721, 2009; purified LmPK, Kinase-Glo ATP luminescence, 1 h; Q27686; Potency, µM (highest dose often 57.5 µM), for inactives: at the highest dose activity change, negative = inhibition, actives largely listed as inhibitors; actives 0.37% (n = 290,000); further: potency means the concentration at half of the fitted maximal effect; on the % scale 0 is the no-effect control and ±100 the full control effect
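ATP generated from ADP (0.1 mM) and PEP (0.5 mM) by 0.1 nM LmPK over 1 h at room temperature (pH 7.2 imidazole buffer) was detected by coupled luciferase luminescence. Values were normalized to uninhibited and no-enzyme wells.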
Active calls of the source: *. Unless noted, the call rests on the fitted dose curve; in most records, active means well fitted curve in the direction sought with a large enough effect; inconclusive means small, poorly fitted or top-dose-only effect, or another doubt; inactive means no such curve, though single readings can be large; an effect the other way counts as inactive or inconclusive.

Screening N#Cc1ccc(CN2C(=O)c3ccccc3Sc3ccc(C(=O)OCc4ccco4)cc32)cc1 returned Tb PYK inh -10% and Sm TGR block -31%.
O=C(NCc1ccccc1)c1cc(C2CCCCN2S(=O)(=O)c2cccs2)on1 (stereo not given) was read as Tb PYK inh -6%.
`CCSc1nc2c(cnn2-c2ccccc2)c(=O)n1N` gave Tb PYK inh -10%, Shiga toxin inh 50*, FBPA Giardia inh -3%, Sm TGR block -26%, Cycloheximide cs 46* and LmPK inhibitor -14%.
COc1ccc(OC)c(NC(=O)c2csnn2)c1 was read as Tb PYK inh -21% and Sm TGR block 2%.
`Cc1nc(/C(N)=N/OC(=O)c2ccccc2Cl)c(C(F)(F)F)o1` gave Tb PYK inh -21%, Shiga toxin inh 91*, FBPA Giardia inh 0%, Sm TGR block -1%, Cycloheximide cs 52* and LmPK inhibitor 13µM*.
For Cc1cc(OCc2cc(C(=O)N(C)C3CCOCC3)no2)cc(C)c1Cl the results were Tb PYK inh -7%, Shiga toxin inh 126*, FBPA Giardia inh -5%, Sm TGR block 16%, Cycloheximide cs 86* and LmPK inhibitor -4%.
For CC(C)(C)c1ccc(C(=O)N2CC(=O)Nc3ccc(F)cc3C2c2ccc(F)cc2)cc1 (stereo not given) the results were Tb PYK inh -10% and Sm TGR block -10%.
For COc1ccc(OCc2cc(/C=N\NC(=O)c3ccccc3)ccc2OC)cc1 the results were Tb PYK inh 5%, Shiga toxin inh 72*, Sm TGR block 1%, Cycloheximide cs 33* and LmPK inhibitor -9%.
For CCOC(=O)C1=C(C)N=c2s/c(=C\c3ccc(O)c([N+](=O)[O-])c3)c(=O)n2C1c1ccccc1OC (stereo not given) the results were Tb PYK inh -1%, Shiga toxin inh -3, FBPA Giardia inh -9%, Sm TGR block -10%, Cycloheximide cs 2 and LmPK inhibitor -10%.
For Cc1nc(NC(=O)COc2ccc(Cl)cc2)sc1C(=O)N(C)C the results were Shiga toxin inh -18, FBPA Giardia inh 0%, Sm TGR block -7%, Cycloheximide cs -1 and LmPK inhibitor 0%.
For CC(C)(CO)NC(=S)NCc1ccco1 the results were Tb PYK inh -11%, Shiga toxin inh 4, FBPA Giardia inh inconclusive, Sm TGR block 25µM*, Cycloheximide cs -2 and LmPK inhibitor -1%.
`COc1ccc2ccccc2c1C1CC(=O)N2CN(Cc3ccco3)CSC2=C1C#N` (stereo not given) gave Tb PYK inh inconclusive, Shiga toxin inh 21, FBPA Giardia inh inconclusive, Sm TGR block 5.6µM*, Cycloheximide cs 1 and LmPK inhibitor 0%.
For Cc1cccc2cc(C#N)c(NCCNC(=O)COc3ccccc3)nc12 the results were Tb PYK inh -7%, Shiga toxin inh -2, FBPA Giardia inh 16µM*, Sm TGR block -5%, Cycloheximide cs -2 and LmPK inhibitor 6%.
`COC(=O)Cc1ccc2sc(-c3ccccc3)nc2c1` gave Tb PYK inh inconclusive, Shiga toxin inh 73*, FBPA Giardia inh -6%, Sm TGR block 8%, Cycloheximide cs 62* and LmPK inhibitor 14µM*.
Screening COC(=O)N1C(=O)[C@](Cc2ccccc2)(c2ccccc2)N1C(=O)OC returned Tb PYK inh -1%, Shiga toxin inh 5, FBPA Giardia inh 4%, Sm TGR block 3.5µM*, Cycloheximide cs 21* and LmPK inhibitor -8%.
`CN1CCN(C(=O)c2cc3cc(F)ccc3[nH]2)CC1` gave Tb PYK inh -8%, Shiga toxin inh -7, FBPA Giardia inh 6%, Sm TGR block 11%, Cycloheximide cs 16 and LmPK inhibitor -3%.

Compound activity: PubChem, National Center for Advancing Translational Sciences (NCATS)
